From PubChem BioAssay (NCATS)
Records with an inconclusive call do not appear. Calls of active or inactive are those of the source. The call rests on the fitted dose curve; in most records, active means well fitted curve in the direction sought with a large enough effect; inconclusive means small, poorly fitted or top-dose-only effect, or another doubt; inactive means no such curve, though single readings can be large; an effect the other way counts as inactive or inconclusive.

What was measured:
[1] = target: Rap guanine nucleotide exchange factor 3 (Homo sapiens) (UniProt O95398); experiment: Confirmatory qHTS for agonist of cAMP-regulated guanine nucleotide exchange factor 3 (EPAC1) (AID 1645881);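 further: EPAC1 catalysed release of BODIPY-GDP from Rap1B seen as fluorescence loss; 100% = effect of cAMP agonist control; nearly all actives have a fitted effect of over 75% in size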
Rap guanine nucleotide exchange factor 3 (Homo sapiens), sequence (O95398 whole entry, looked up): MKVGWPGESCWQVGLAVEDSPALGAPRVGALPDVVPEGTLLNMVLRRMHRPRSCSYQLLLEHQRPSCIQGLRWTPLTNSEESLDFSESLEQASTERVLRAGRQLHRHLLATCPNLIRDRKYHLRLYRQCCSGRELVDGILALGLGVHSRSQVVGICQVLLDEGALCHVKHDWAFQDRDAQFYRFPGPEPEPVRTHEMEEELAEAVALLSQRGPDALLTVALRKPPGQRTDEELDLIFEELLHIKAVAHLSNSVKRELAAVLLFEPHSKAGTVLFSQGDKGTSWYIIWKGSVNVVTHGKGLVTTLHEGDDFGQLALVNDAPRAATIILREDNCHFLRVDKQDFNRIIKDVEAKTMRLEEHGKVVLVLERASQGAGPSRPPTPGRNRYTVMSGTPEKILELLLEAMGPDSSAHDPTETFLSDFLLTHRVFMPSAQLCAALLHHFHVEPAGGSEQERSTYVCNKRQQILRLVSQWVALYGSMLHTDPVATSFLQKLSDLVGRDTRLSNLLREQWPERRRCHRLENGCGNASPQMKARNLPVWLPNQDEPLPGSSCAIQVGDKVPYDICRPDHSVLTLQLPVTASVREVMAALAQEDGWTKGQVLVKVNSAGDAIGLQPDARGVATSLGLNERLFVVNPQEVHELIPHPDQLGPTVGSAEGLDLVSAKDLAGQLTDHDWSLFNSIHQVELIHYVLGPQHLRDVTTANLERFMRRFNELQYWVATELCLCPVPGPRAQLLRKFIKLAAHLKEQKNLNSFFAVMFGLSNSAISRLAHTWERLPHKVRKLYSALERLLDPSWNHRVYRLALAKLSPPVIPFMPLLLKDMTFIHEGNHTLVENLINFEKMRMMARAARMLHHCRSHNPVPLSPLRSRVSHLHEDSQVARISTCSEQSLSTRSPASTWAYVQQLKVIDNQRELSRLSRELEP

[2] = target: Rap guanine nucleotide exchange factor 4 (Homo sapiens) (UniProt Q8WZA2); experiment: Confirmatory qHTS for agonist of cAMP-regulated guanine nucleotide exchange factor 4 (EPAC2) (AID 1645884);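 further: nucleotide exchange releases bodipy-GDP from Rap1 and this lowers its fluorescence; on the % scale 0 is the no-effect control and ±100 the full control effect; nearly all actives have a fitted effect of over 65% in size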
Rap guanine nucleotide exchange factor 4 (Homo sapiens), sequence (Q8WZA2 whole entry, looked up): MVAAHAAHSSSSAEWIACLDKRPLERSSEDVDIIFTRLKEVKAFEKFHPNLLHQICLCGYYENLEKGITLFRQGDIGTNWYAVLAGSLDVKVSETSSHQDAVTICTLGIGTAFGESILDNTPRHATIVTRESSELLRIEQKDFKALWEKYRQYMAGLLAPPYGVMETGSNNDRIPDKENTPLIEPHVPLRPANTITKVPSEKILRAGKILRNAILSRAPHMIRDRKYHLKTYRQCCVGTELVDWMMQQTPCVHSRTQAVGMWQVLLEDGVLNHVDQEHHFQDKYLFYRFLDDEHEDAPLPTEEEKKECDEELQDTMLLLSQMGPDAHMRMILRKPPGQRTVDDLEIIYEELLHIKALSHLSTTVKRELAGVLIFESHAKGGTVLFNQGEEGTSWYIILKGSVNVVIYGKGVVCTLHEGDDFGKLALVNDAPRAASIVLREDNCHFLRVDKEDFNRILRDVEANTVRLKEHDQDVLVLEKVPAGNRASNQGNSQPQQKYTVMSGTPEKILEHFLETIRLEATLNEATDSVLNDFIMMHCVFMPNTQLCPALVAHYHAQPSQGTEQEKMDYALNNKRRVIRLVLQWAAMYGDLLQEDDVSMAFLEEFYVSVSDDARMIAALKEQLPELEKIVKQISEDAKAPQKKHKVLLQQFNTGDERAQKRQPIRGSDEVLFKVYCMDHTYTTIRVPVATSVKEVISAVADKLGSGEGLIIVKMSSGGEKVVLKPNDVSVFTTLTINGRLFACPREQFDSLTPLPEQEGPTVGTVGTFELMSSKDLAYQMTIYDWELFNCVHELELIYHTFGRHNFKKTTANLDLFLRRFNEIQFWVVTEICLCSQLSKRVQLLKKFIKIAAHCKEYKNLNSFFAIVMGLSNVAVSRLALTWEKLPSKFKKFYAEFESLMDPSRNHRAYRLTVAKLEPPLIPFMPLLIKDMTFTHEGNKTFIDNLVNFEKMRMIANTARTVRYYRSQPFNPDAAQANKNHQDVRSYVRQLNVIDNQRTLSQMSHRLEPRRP

[3] = target: Rap guanine nucleotide exchange factor 3 (Homo sapiens) (UniProt O95398); experiment: Counterscreen qHTS for antagonist of cAMP-regulated guanine nucleotide exchange factor 3 (EPAC1) (AID 1645888);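 further: fluorescence loss as bound BODIPY-GDP is released from Rap1B; % of control where 0% means no effect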
Procedure, shortened: (§1)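 Measured: fluorescence of BODIPY-GDP bound to Rap1B, which falls as exchange proceeds. Conditions include 50 uM competing GDP, 5 and 30 min reads, and a later cAMP challenge for antagonist detection.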

[4] = target: Rap guanine nucleotide exchange factor 3 (Homo sapiens) (UniProt O95398); experiment: Counterscreen qHTS for agonist of cAMP-regulated guanine nucleotide exchange factor 3 (EPAC1) (AID 1645889); further: % of control where 0% means no effect; nearly all actives have a fitted effect of over 40% in size
Procedure, shortened: as §1

[5] = target: Rap guanine nucleotide exchange factor 4 (Homo sapiens) (UniProt Q8WZA2); experiment: Confirmatory qHTS for antagonist of cAMP-regulated guanine nucleotide exchange factor 4 (EPAC2) (AID 1645885); further: on the % scale 0 is the no-effect control and ±100 the full control effect; nearly all actives have a fitted effect of over 25% in size

O=[N+]([O-])c1ccc(N(CCO)CCO)c2c1no[n+]2[O-]
inactive: Potency [1] | Potency [2] | outcome [3] | Potency [4]

NS(=O)(=O)c1ccc(-c2ccc(C=C3C(=O)NC(=O)NC3=O)o2)cc1
inactive: Potency [1] | Potency [2] | Potency [5] | outcome [3] | Potency [4]

Cc1oc(-c2ccccc2)nc1CN1C(=O)CN=C(c2ccccc2)c2ccccc21
inactive: Potency [1] | activation [2] 7.27% [at 17.1 µM, percent relative to cAMP agonist control] | activity change, negative = inhibition [3] -7.89% [at 30.8 µM] | activation [4] 28.8% [at 30.8 µM]
